The sample as a whole holds a higher share of hits than the screen did.
fixLJ activator: increases Burkholderia fixLJ two-component signaling; B. multivorans fixK-promoter GFP reporter, 18 h; stronger effect = higher value; AID 1918990; 0.3% of 29,000 active; z-score (test concentration not listed);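 active = replicate mean overnight rise in green fluorescent reporter signal, 3 or more SD over negative controls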
* hit, by the source's call.

SMILES	fixLJ activator
Cc1ncn(CCNC(=O)N(C)Cc2csc(C(C)C)n2)c1C	-0.23
COc1ccc(-c2cc(C(F)(F)F)n3ncc(-c4ccccc4)c3n2)cc1	3.29*
CC(C)Cc1cc(C(=O)NCCCN2CCN(C)CC2)n(C)n1	0
COc1ccc(OC)c(NC2=C(c3ccccc3)C(=O)c3ccccc32)c1	-0.05
Cc1cc(C(=O)NC(CC(=O)O)c2ccccc2)cc(=O)[nH]1 (centres undefined)	-1.97
O=C(c1cccc2c1OCCO2)N1CCCN(c2ccncc2F)CC1	-1.1
CCCCSCc1cc(C(=O)N2CCC(c3nncn3C)CC2)oc1C	1.61
CC(C)c1cc(C(=O)N2CCC3(CC2)OCCc2c3[nH]c3ccccc23)on1	-1.08
COc1ccc(S(=O)(=O)N2CC[C@@]3(C(=O)O)CCCN(C)[C@@H]3C2)cc1	-0.32
NS(=O)(=O)CC1CCN(C(=O)c2[nH]cnc2-c2ccccc2)C1 (centres undefined)	-0.31
COc1ccc(C(=O)Nc2cc(-c3nc4ccccc4s3)ccc2OC)cc1	0.46
CC(C)CC(NC(=O)C1(N(C)C)Cc2ccccc2C1)c1ncnn1C (centres undefined)	-0.49
Cc1ccccc1Cn1c2ccccc2c2cnn(CC(=O)NC3CCCCCC3)c(=O)c21	-1.25
CC(C)=CCN1C(=O)C2CCC1CN(C(=O)c1c(C)nc3ncccn13)C2 (centres undefined)	0.63
Cc1nn(C)c2nc(-c3ccncc3)nc(N(C)CCCC3CCCO3)c12 (centres undefined)	-1.52
COc1ccc(C2=C(N3CCN(c4cc(Cl)ccc4C)CC3)c3ccccc3C2=O)cc1	-0.7
C#CCOc1ccc(C2C(C(=O)OC)=C(C)NC3=C2C(=O)c2ccccc23)cc1OCC (centres undefined)	3.72*
Cc1nc(-c2cccc(C(=O)N3CCCCCCC3)c2)n(C)n1	1.03
CCOc1ccc2ncc3c(-c4cccc(OC)c4)nn(-c4ccccc4)c3c2c1	3.31*
COc1ccccc1NC(=O)c1sc2nc3c(cc2c1N)CCCCCC3	-2.17
COc1cc(C(c2c(C)[nH][nH]c2=O)c2c(C)[nH][nH]c2=O)ccc1OC(=O)c1ccccc1OC	0.53
Cc1cc(/C=C/c2ccc3cc(N(C)C)ccc3[n+]2C)c(C)n1-c1ccccc1	4.03*
COc1cc(C(=O)N2CC(O)C(N3CCCCC3)C2)ccc1F (centres undefined)	0.62
Cc1cc(CC(=O)NCc2nc3cc(C(F)(F)F)ccc3n2C)on1	-1.11
Cc1nc(CNS(=O)(=O)c2cccc(C(=O)NCC(F)(F)F)c2)n[nH]1	-0.36
SMILES	fixLJ activator
CCc1ccc(-c2nn(-c3ccc(OC)cc3)c3c2cnc2ccc(OC)cc23)cc1	1.08
Cc1ccc(NC2=C(c3ccc(C(F)(F)F)cc3)C(=O)c3ccccc32)cc1C	3.28*
COc1ccccc1OCC(=O)Nc1c(C(=O)c2ccc(C)cc2)oc2ccccc12	-2.11
O=C(Cn1ncc2c3ccccc3n(Cc3ccc(Cl)cc3)c2c1=O)NCCC1=CCCCC1	6.41*
Cc1csc2nc(COc3cccc(NC(=O)c4ccccc4F)c3)cc(=O)n12	3.03*
CC(=O)N1CC2CCC(C1)N(C(=O)c1cc(-c3ccccc3)n[nH]1)C2 (centres undefined)	-1.45
CCC(C)Sc1oc(-c2ccco2)nc1S(=O)(=O)c1ccc(C)cc1 (centres undefined)	5.48*
CCc1nn(C)c(NC(=O)NC(COC)c2ccnn2C)c1C (centres undefined)	-0.9
COc1ccccc1C(=O)Nc1c(C(=O)c2ccccc2)oc2ccccc12	3.74*
COc1ccc(C2=C(N3CCN(c4cc(C)ccc4C)CC3)c3ccccc3C2=O)cc1	-0.78
COc1ccc(-c2cc3nc(-c4ccccc4)cc(C(F)(F)F)n3n2)cc1	0.13
CCOC(=O)COc1ccc(C2C(C(=O)OC)=C(C)NC3=C2C(=O)c2ccccc23)cc1Cl (centres undefined)	4.06*
CCOc1cc(C(c2c(C)[nH]n(-c3ccccc3)c2=O)c2c(C)[nH]n(-c3ccccc3)c2=O)ccc1O	3.29*
C=CCOc1ccc(-c2nnn(CC(=O)N3CCCn4cncc4C3)n2)cc1	0.74
Cc1cc(C)n(Cc2cccc(C(=O)N3CCCC4(CCc5cn[nH]c54)C3)c2)n1 (centres undefined)	0.19
O=C1C(O)=C(O)C(=O)C(O)=C1O	7.43*
Cc1ccc(S(=O)(=O)c2nc(-c3ccco3)oc2SCc2ccccc2Cl)cc1	0.63
COc1ccc(CC(=O)Nc2nnc3nc(C)ccn23)c(OC)c1	-0.66
CCc1ocnc1-c1nc(C)nn1-c1cccc2cccnc12	-0.26
CCOc1cc(Br)c(C2C(C(=O)OC)=C(C)NC3=C2C(=O)c2ccccc23)cc1OCC (centres undefined)	-0.42
COc1ccccc1C(=O)Nc1cccc(OCc2cc(=O)n3c(C)csc3n2)c1	-1.6
Cc1ccccc1C(=O)Nc1cccc(OCc2cc(=O)n3c(C)csc3n2)c1	-0.23
Cc1[nH]n(-c2ccccc2)c(=O)c1C(c1cc(Cl)ccc1O)c1c(C)[nH]n(-c2ccccc2)c1=O	-4.28
Cc1cc(C)c(Cn2c3ccccc3c3cnn(CC(=O)NCCC4=CCCCC4)c(=O)c32)c(C)c1	-1.87
CCOc1cc(C2C(C(=O)OC)=C(C)NC3=C2C(=O)c2ccccc23)cc(Br)c1OCC (centres undefined)	0.6
SMILES	fixLJ activator
COc1ccc(NC2=C(c3ccccc3)C(=O)c3ccccc32)cc1Cl	3.77*
CCOc1cc(C2C(C(=O)OC)=C(C)NC3=C2C(=O)c2ccccc23)c(Br)cc1OC (centres undefined)	-0.22
O=C(CCC1CCCN(C(=O)c2cnco2)C1)NCc1ccc(F)c(F)c1 (centres undefined)	-0.99
O=C(Cn1ncc2c3ccccc3n(Cc3ccc(Cl)cc3)c2c1=O)NC1CCCCCC1	10.7*
CCc1nccn1CC1(CNC(=O)c2ccc(S(N)(=O)=O)cc2)CC1	-1.26
COc1ccccc1NC(=O)c1sc(-c2ccc(Cl)cc2)cc1N	4.15*
COc1ccc(C(=O)c2oc3ccccc3c2NC(=O)c2ccc(F)cc2)cc1	-0.26
COc1ccc(CCCn2ccnc2-c2cnn3cccnc23)cc1	0.9
Cn1c(CN2CCCCC2)nnc1C1CCN(c2ncccn2)CC1	0.63
Cc1cc(NCc2cccc(C(=O)N(C)C)c2)n2nc(C)c(C)c2n1	0.26
CCOC(=O)C1=C(C)NC(C)=C(C(=O)OC)C1c1cccc([N+](=O)[O-])c1 (centres undefined)	-1.37
Cc1nn(CCC(=O)N2CC3CCC2CN(Cc2ccccn2)C3)c(C)c1C (centres undefined)	1.24
CC1CCC(NC(=O)Cn2ncc3c4ccccc4n(Cc4ccc(Cl)cc4)c3c2=O)CC1 (centres undefined)	2.94
COc1ccc(Nc2c3c(nc4ccccc24)CCC3)cc1Cl	-3.55
Cc1ccc(CSc2oc(-c3ccco3)nc2S(=O)(=O)c2ccc(C)cc2)cc1	-0.02
CCOc1ccc(-c2nn(-c3ccc(F)cc3)c3c2cnc2ccc(F)cc23)cc1	-1.63
COCCN1CC2(CCC1=O)CCN(C(=O)c1cnc(C(C)C)nc1)CC2	-1.26
O=C(Cn1ncc2c3ccccc3n(Cc3ccccc3)c2c1=O)NCCc1ccc(Cl)cc1	0.29
Cc1ccc(-c2cc(C(F)(F)F)n3ncc(-c4ccccc4)c3n2)cc1	0.44
Cc1cnn(CCC(=O)N2CCCN(C(=O)C=Cc3ccccc3)CC2)c1	-0.75

Assay outcomes (PubChem BioAssay)
